Molecules are shown by their SMILES. This is part of a sample that, as a whole, favours compounds with a hit. Of some 83,000 tested, about 20% had one in any assay.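 Plates (96-well) were seeded with cells, treated with compound at one concentration, and incubated for 48 hours before percent growth was determined.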 Values without a mark were called inactive. Activity calls are given as the source filed them. How the source made its calls: active means growth percent below 10; inactive means the rest.

In this experiment the test system is MDA-MB-468 breast. In words: NCI-60 one-dose screen, 48 h (100 = growth as untreated, 0 = no growth, -100 = all killed). As to conditions: 10 µM unless noted.
`O=C1Nc2ccccc2SC1C1SC(=S)N(Cc2ccccc2)C1=O` (stereo not given): the growth was 31.4%.

In the case of `N#C/C(=C\c1ccc2ccccc2c1)C(=O)Nc1sc2c(c1C#N)CCC2`, the growth was 96.8%.

Turning to `Nc1nccc2c1ccn2-c1ccc(NC(=O)Nc2cccc(C(F)(F)F)c2)cc1`, the growth is 72.8%.

`COc1cc(Cl)cc(-c2nn(-c3cccc(NC(=O)Nc4ccc(Cl)c(Cl)c4)c3)cc2-c2ccncc2)c1`: the growth is 0.718% (active).

Consider `O=C(c1ccccc1)C(O)C(Br)(CBr)c1ccccc1` (stereo not given), for which the growth is 50.7%.

These data come from PubChem BioAssay (NCI).
